{"source": "PubChem BioAssay (Tox21)", "note": "Where “and” joins values, the source holds several entries; their conditions need not be identical. Equal values may be shown once. Inconclusive results are not listed. Entries that show only a call come without a potency. Values without a mark were called inactive. Calls of active or inactive are those of the source. Calls come from the whole dose curve. Potency is the fitted concentration of half-maximal effect."}
{"molecular_target": "Acetylcholinesterase (Homo sapiens) (UniProt P22303)", "sequence (P22303 whole entry, looked up)": "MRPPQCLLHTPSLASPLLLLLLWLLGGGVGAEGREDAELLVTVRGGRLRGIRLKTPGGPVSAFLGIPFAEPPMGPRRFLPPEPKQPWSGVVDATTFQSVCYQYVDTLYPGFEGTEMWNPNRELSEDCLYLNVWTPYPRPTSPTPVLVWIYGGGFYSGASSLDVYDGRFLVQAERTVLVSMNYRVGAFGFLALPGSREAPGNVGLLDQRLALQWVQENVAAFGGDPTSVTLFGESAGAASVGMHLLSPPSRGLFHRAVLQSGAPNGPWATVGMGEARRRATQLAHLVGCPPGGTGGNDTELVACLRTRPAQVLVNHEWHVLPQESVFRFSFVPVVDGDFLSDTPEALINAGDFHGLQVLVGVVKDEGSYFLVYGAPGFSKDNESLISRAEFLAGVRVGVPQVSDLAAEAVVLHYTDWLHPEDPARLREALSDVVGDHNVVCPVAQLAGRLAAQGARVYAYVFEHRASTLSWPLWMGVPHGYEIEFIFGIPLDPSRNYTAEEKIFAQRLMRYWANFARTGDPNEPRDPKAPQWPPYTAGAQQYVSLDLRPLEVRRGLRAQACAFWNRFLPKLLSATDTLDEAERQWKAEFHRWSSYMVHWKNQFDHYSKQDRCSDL", "experiment": "Acetylcholinesterase (AChE) small molecule antagonists: fluorescence cell-based qHTS assay (AID 1347398); note: nearly all actives have a fitted effect of over 50% in size", "details": "SH-SY5Y cells; Potency: AChE activity; series mostly up to 115 µM; activity change, negative = inhibition: at the top concentration", "excerpt": "National Center for Advancing Translational Sciences [NCATS]\nDivision of Preclinical Innovation [DPI]\nU.S. Environmental Protection Agency [EPA]\nNational Institutes of Environmental Health Sciences [NIEHS]\nNational Toxicology Program [NTP]\nU.S. Food and Drug Administration [FDA]\nAcetylcholinesterase (AChE) is the primary cholinesterase in the body that hydrolyzes a key neurotransmitter, acetylcholine. Inhibition of AChE activity can lead to neurotoxicity. Known inhibitors of AChE include organophosphorous pesticides (OP), chemical warfare agents, drugs, and various phytochemicals.\nA homogenous cell-based assay using Amplitetrade mark Fluorimetric Acetylcholinesterase Assay Kit *Green Fluorescence* (AAT Bioquest, Sunnyvale, CA) was used to evaluate the chemicals in the Tox21 10K library that inhibit AChE activity. The assay uses Thiolite Green to quantify the thiocholine produced from the hydrolysis of acetylthiocholine by AChE from the SH-SY5Y cells. AChE can hydrolyze acetylthiocholine to create thiocholine. Thiolite Green is fluorescent when reacting with thiocholine. It has spectral properties similar to those of fluorescein. The fluorescence intensity of Thiolite Green is used to measure AChE activity. Its signal can be easily read by a fluorescence microplate reader at Ex/Em = 490/520 nm.\nTox21 Assay Protocol Summary:\nFor cell-based AChE assay, 2,000 SH-SY5Y cells in 4 uL/well were dispensed into black, clear-bottom 1536-well plates using a Multidrop Combi (Thermo Scientific) dispenser. The assay plates were incubated overnight at 37 C to allow cells to attach to the wells, followed by the transfer of 23 nL compound or DMSO (vehicle control) by a Pintool station (Wako Automation, CA). The plates were incubated for 30 min at 37 C and 5% CO2, followed by the addition of 4 uL of detection cocktail solution (ThioliteGreen, acetylthiocholine) into each well using Flying Reagent Dispenser (Beckman Coulter, CA) and then following 40 min incubation at room temperature. Fluorescent intensity (Ex/Em = 490/520 nm) was measured using an Envision plate reader (PerkinElmer, MA)."}
{"smiles": "O=NN1CCCCCCC1", "Potency": "inactive"}
{"smiles": "OCCN(CCO)CCO", "Potency": "inactive"}
{"smiles": "Clc1ccc(Cl)cc1", "Potency": "inactive"}
{"smiles": "COCCl", "Potency": "inactive"}
{"smiles": "O=c1[nH]c2ccccc2c(=O)o1", "Potency": "inactive"}
{"smiles": "Oc1ccccc1Cl", "Potency": "inactive"}
{"smiles": "CC(C)(Cl)Cl", "Potency": "inactive"}
{"smiles": "CCCCN(CCCC)SN(C)C(=O)Oc1cccc2c1OC(C)(C)C2", "Potency": "36.2 nM (active) and 564 nM (active)"}
{"smiles": "Nc1ccccc1C(=O)O", "Potency": "inactive"}
{"smiles": "C[C@]12CC[C@H]3[C@@H](CC[C@@]45O[C@@H]4C(O)=C(C#N)C[C@]35C)[C@@H]1CC[C@@H]2O", "Potency": "inactive"}
{"smiles": "CN(C)CCO", "Potency": "inactive"}
{"smiles": "ClCc1cccnc1", "Potency": "inactive"}
{"smiles": "O=c1n(Cl)c(=O)n(Cl)c(=O)n1Cl", "Potency": "inactive"}
{"smiles": "CC(C)(C)OOC(C)(C)C", "Potency": "inactive"}
{"smiles": "CCCCOC(=O)c1ccccc1C(=O)OCCCC", "Potency": "inactive"}
{"smiles": "Cc1ccc(N)cc1Cl", "Potency": "inactive"}
{"smiles": "CN(C)N=O", "Potency": "inactive"}
{"smiles": "O=NN1CCCC1", "Potency": "inactive"}
{"smiles": "CC(C)=C[C@@H]1[C@@H](C(=O)OCc2coc(Cc3ccccc3)c2)C1(C)C", "Potency": "inactive"}
{"smiles": "c1ccc(OP(Oc2ccccc2)Oc2ccccc2)cc1", "Potency": "inactive"}
{"smiles": "NCCc1ccc(O)cc1", "Potency": "inactive"}
{"smiles": "O=c1ccc(=O)[nH][nH]1", "Potency": "inactive"}
{"smiles": "CCN(CC)c1ccccc1", "Potency": "inactive"}
{"smiles": "CCN(CC)CCO", "Potency": "inactive"}
{"smiles": "CC(C)OC(=O)Nc1ccccc1", "Potency": "inactive"}
{"smiles": "C1CC2OC2CC1C1CO1", "note": "(stereo not given)", "Potency": "inactive"}
{"smiles": "CCOP(=S)(OCC)SCCSCC", "activity change, negative = inhibition": "-17.1% [at 53.7 µM]"}
{"smiles": "Nc1c(Cl)c(Cl)nc(C(=O)O)c1Cl", "Potency": "inactive"}
{"smiles": "CCc1cccc(C)c1N(C(=O)CCl)C(C)COC", "note": "(stereo not given)", "Potency": "inactive"}
{"smiles": "Cn1cc(-c2ccccc2)c(=O)c(-c2cccc(C(F)(F)F)c2)c1", "Potency": "inactive"}
{"smiles": "C#CC(C)(C)NC(=O)c1cc(Cl)cc(Cl)c1", "Potency": "inactive"}
{"smiles": "Cc1[nH]c(=O)n(C(C)(C)C)c(=O)c1Cl", "Potency": "inactive"}
{"smiles": "Clc1ccccc1Cl", "Potency": "inactive"}
{"smiles": "Clc1cccc(Cl)c1Cl", "Potency": "inactive"}
{"smiles": "CCCN(CCC)c1c([N+](=O)[O-])cc(C(F)(F)F)cc1[N+](=O)[O-]", "Potency": "inactive"}
{"smiles": "O=[N+]([O-])c1ccc(Oc2ccc(Cl)cc2Cl)cc1", "Potency": "inactive"}
{"smiles": "C=CCO", "Potency": "inactive"}
{"smiles": "O=[N+]([O-])c1ccc([As](=O)(O)O)cc1", "Potency": "inactive"}
{"smiles": "CN=C=S", "Potency": "inactive"}
{"smiles": "CCCN(CCC)N=O", "Potency": "inactive"}
